Assay outcomes (PubChem BioAssay)
Chlamy TAG: inducers of triacylglycerol accumulation in Chlamydomonas reinhardtii algae; Chlamydomonas reinhardtii TAG, Nile Red fluorescence, 72 h; calls only at 10 µM (by protocol); 44,000 tested, 0.84% active; AID 1159537; call rule not given here;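 further: hits raise Nile Red signal meaning more stored TAG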
* marks the source's active call; other numbers are inactive results; i = inactive; + = active, no number. The full list was thinned out, with hits kept by preference.

SMILES | Chlamy TAG
C=CCNC(=O)CN(c1cc(Cl)cc(Cl)c1)S(C)(=O)=O | i
O=C(Nc1cccc(NC(=O)c2ccccc2Cl)c1)c1ccc([N+](=O)[O-])cc1 | i
CCN(Cc1ccccc1)C(=O)C1CCN(CCCc2ccccc2)CC1 | +
CC(C)NC(=O)c1ccccc1NC(=O)c1ccc(F)cc1 | i
O=[N+]([O-])c1ccc(OCC(O)CN(C2CCCCC2)C2CCCCC2)cc1 (configuration not stated) | i
O=C(CCCc1ccccc1)NC1C2CC3CC(C2)CC1C3 (configuration not stated) | i
CCCN(CCO)Cc1cc(Br)ccc1OC | i
COc1ccc(Cl)cc1-n1c(C)cc(C=O)c1C | i
CC1CCCCN1S(=O)(=O)c1ccc(NC(=O)COc2ccc(F)cc2)cc1 (configuration not stated) | i
N/C(=C/C(=O)c1cccs1)C(F)(F)C(F)F | i
COc1ccc(C(=O)Nc2sc3c(c2C(N)=O)CCC(C)C3)c(OC)c1 (configuration not stated) | +
c1ccc(N2CCN(Cc3ccsc3)CC2)nc1 | i
O=C(O)COc1ccc(NC(=O)c2ccc(Cl)cc2Cl)cc1 | i
COc1ccc(S(=O)(=O)N(CC(=O)NC(C)C)c2cc(C)cc(C)c2)cc1OC | +
CS(=O)(=O)c1ccc2nc(NC(=O)Nc3ccc(Cl)cc3)sc2c1 | i
Cc1cc(C(C)(C)C)ccc1OCCCN1CCN(C)CC1 | i
COc1ccc(CNC2CCCC(C)C2)cc1 (configuration not stated) | +
Cc1cc(C)nc(N=C(N)Nc2cccc(C)c2Cl)n1 | i
O=C(Nc1ccccc1[N+](=O)[O-])c1cccc(S(=O)(=O)Nc2cccc(F)c2)c1 | i
COc1ccc(NC(=O)CCc2ccccc2)cc1 | i
CC(C)=CCC[C@H](C)CCN1CCN(C)CC1 | +
CCN1CCN(C(=O)c2ccc(Cl)cc2[N+](=O)[O-])CC1 | i
COc1cc(CN2CCOCC2)cc(OC)c1 | i
CN1CCCN(Cc2ccco2)CC1 | i
Cc1cc(OCC(=O)N2CCN(c3ccccn3)CC2)cc(C)c1Br | i
SMILES | Chlamy TAG
OC1CCN(Cc2cccc(Oc3ccccc3)c2)CC1 | i
O=C(NCc1ccco1)C(Cc1ccccc1)N1C(=O)C2C3C=CC(C3)C2C1=O (configuration not stated) | i
CCOc1ccc(C(=O)Nc2nc(-c3ccc(OC)c(Br)c3)cs2)cc1[N+](=O)[O-] | i
CCOc1ccc(C(=O)NCCNC(=O)c2ccc(OCC)cc2)cc1 | +
CCCCNc1cc(C)nc(N2CCOCC2)n1 | +
CCCNC(=O)C(=O)Nc1cccc(C)c1 | i
COc1ccc(OCCCCN2CCCCC2)cc1 | i
CCC(C)c1ccccc1OCCN1CCCC1 (configuration not stated) | i
O=C(CN1CCOCC1)N(c1ccccc1)c1ccccc1 | i
COc1ccc([N+](=O)[O-])cc1NS(=O)(=O)c1ccc(NC(C)=O)cc1 | i
O=C(Nc1ccccc1C(=O)NCCc1ccccc1)c1ccncc1 | i
CN(C)CCNCC12CC3CC(CC(C3)C1)C2 | i
CN1CCN(CCOCCOc2ccccc2-c2ccccc2)CC1 | i
Cc1ccc(C(=O)c2ccc(N3CCCC3)c([N+](=O)[O-])c2)cc1 | i
Cc1ccc(S(=O)(=O)n2ccc(C)n2)cc1 | i
CCC(C)c1ccccc1OCCOCCN1CCCC1 (configuration not stated) | i
Cc1ccc(OCCCN2CCOCC2)cc1C | i
C=CCNC(=O)C(=O)Nc1cccc(C)c1 | i
